Compound activity: PubChem BioAssay, National Center for Advancing Translational Sciences (NCATS)
KB-V1 cytotox = KB-V1 MDR subline cytotoxicity. KB-V1 MDR cells viability, CellTiter-Glo, 72 h. Potency, µM (series often up to 46.1 µM), actives largely listed as cytotoxic. actives 3.4% (n = 400,000). AID 1347076; also: % is scaled to controls: 0 for no effect and ±100 for the full control effect; nearly all actives have a fitted effect of over 60% in size
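Compound-treated KB-V1 multidrug-resistant cells, 72 h, 37 degrees C; viability by CellTiter-Glo. Fitted qHTS curves give the values.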
S2 tox = cell viability loss in ATXN counter-screen; actives 0.49% (n = 400,000); S2 cells (HEK-293 line with an ATXN2-luciferase reporter) viability, CellTiter-Fluor protease fluorescence, 24 h; Potency, µM (highest dose often 56.7 µM), most hits filed as cytotoxic; also: nearly all actives have a fitted effect of over 40% in size
HT1080NT lethal = kills 2HG-producing HT-1080-NT fibrosarcoma cells; Potency, µM (highest dose often 46.1 µM), without a hit: at the top dose activity, negative = less viability, hits mostly cytotoxic; HT-1080-NT fibrosarcoma viability, CellTiter-Glo ATP luminescence, 48 h; actives 1.6% (n = 360,000);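 also: NT is the 2HG producing partner of a matched IDH1 knockdown line; 0% = DMSO-treated cells and -100% = media-only wells without cells; nearly all actives have a fitted effect of over 55% in size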
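Toxicity toward the 2HG-producing NT line was scored as %Activity, normalised to DMSO and no-cell wells, from CellTiter-Glo luminescence after 48 hours' treatment.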
KB-3-1 cytotox = kills parental KB-3-1 adenocarcinoma cells; actives 1.4% (n = 400,000); KB-3-1 viability, CellTiter-Glo ATP luminescence, 72 h; Potency, µM (highest dose often 46.1 µM), actives largely listed as cytotoxic; also: % is scaled to controls: 0 for no effect and ±100 for the full control effect; nearly all actives have a fitted effect of over 60% in size
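Parental KB-3-1 viability, qHTS format: 72 h compound exposure, 37 °C; CellTiter-Glo; media-only wells and DMSO plates as controls; concentration-effect fits on corrected data.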
HT1080 IDH1KD tx = HT-1080 IDH1 knockdown cell toxicity (counter line) | Potency, µM (highest dose often 46.1 µM), inactives show top-dose activity, negative = toxicity, most hits filed as cytotoxic | actives 2% (n = 360,000) | AID 686971 | HT-1080 IDH1 knockdown viability, ATP luminescence, 48 h;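 also: 0% = DMSO wells and -100% = cell-free medium wells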
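In this qHTS, HT-1080 cells depleted of IDH1 are exposed for 48 h at 37 °C to compound titrations. Toxicity is scored from CellTiter-Glo luminescence, with DMSO as full viability and medium alone as none.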
ATXN2 expr inh = ATXN2 expression inhibition | Potency, µM (highest dose often 57 µM), without a hit: at the top dose activity change, negative = inhibition, most hits filed as inhibitors | AID 1745845 | HEK-293 ATXN2-luciferase reporter, luminescence, 24 h | actives 0.72% (n = 360,000); also: % is scaled to controls: 0 for no effect and ±100 for the full control effect; nearly all actives have a fitted effect of over 55% in size
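ATXN2-luciferase reporter cells (luciferase flanked by upstream and downstream ATXN2 gene portions) were treated 24 h at 37 °C with compounds at up to 57 uM. SteadyGlo luminescence gave expression; GF-AFC fluorescence gave viability.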
Numbers without * were called inactive; i = inactive; ? = inconclusive; · = not tested or not shown; [ ] = another dose, or the depositor's remark. Only some compounds are listed: those with a hit (about 6.2% of all), similar ones and a draw of the others. Calls follow the shape of the dose curve; as a rule, active = well fitted curve in the direction sought with a large enough effect; inconclusive = small, poorly fitted or top-dose-only effect, or another doubt; inactive = no such curve, though single readings can be large; an effect the other way counts as inactive or inconclusive. Potency is read from the fitted curve at half-maximal effect.

SMILES	KB-V1 cytotox	S2 tox	HT1080NT lethal	KB-3-1 cytotox	HT1080 IDH1KD tx	ATXN2 expr inh
COc1ccc(Nc2nc(C)nc3sc4c(c23)CCC4)cc1O	5.8µM*	?	?	?	-13.1%	-3.2%
Cc1ccc(CN2CCN(C3CCN(C(=O)Nc4ccccc4C(F)(F)F)CC3)C(=O)C2=O)cc1	i	i	·	i	·	-5.9%
Cn1c2ccccc2c2ncn(CCC3=CCCCC3)c(=O)c21	16.4µM*	i	-16.8%	i	-18.9%	29.6%
COc1ccc(OC)c(C2=NNC(=NCc3ccc4c(c3)OCO4)SC2)c1	i	i	-3.8%	i	-25.7%	13.0%
Cc1ccc(C#CC[N+]2(CC#Cc3ccc(C)cc3)CCCCC2)cc1	i	?	20.6µM*	?	14.6µM*	?
C[N+]1(CC(=O)c2ccc3ccccc3c2)CCOCC1	i	·	·	?	·	·
CCC(C)NC(=O)CSc1nc2n[nH]c(C)c2c(=N)n1-c1ccc(C)c(Cl)c1 (centres undefined)	i	i	·	i	·	-14.3%
CNC(=S)N/N=C/c1c(C)nn(-c2ccccc2)c1Cl	?	i	?	i	8.91µM*	67.8%
COCCn1c(C)cc(O)c(C(c2ccc(OC)cc2)N2CCN(c3ccccc3)CC2)c1=O (centres undefined)	i	·	·	i	·	·
Cc1cccc(NCc2nnc(-c3ccccc3)o2)c1C	18.4µM*	i	-16.5%	i	-18.4%	10.5%
CC1=Nc2cc(C(=O)NC3CCCC3)ccc2Sc2ccc(Cl)cc21	3.66µM*	?	·	3.26µM*	·	-27.6%
Nc1c(S(=O)(=O)c2ccccc2)c2nc3ccccc3nc2n1Cc1ccco1	23.1µM*	i	-27.5%	?	-16.7%	-14.1%
O=C(Cn1c(-c2cccs2)cc2ccccc21)NCCCN1CCN(c2cccc(Cl)c2)CC1	i	?	·	i	·	?
Cc1cccc(N2CCN(C(=O)NC3CCCCC3)CC2C)c1 (centres undefined)	i	?	-0.5%	i	15.0%	22.4µM*
Cc1nn(CC(=O)Nc2cc(S(=O)(=O)N(C)C)ccc2Cl)c(C)c1[N+](=O)[O-]	20.6µM*	i	7.9%	i	-3.3%	0.3%
COc1cc(OC)cc(C(=O)Nc2cc(-c3nc4cccnc4s3)ccc2C)c1	i	i	·	i	·	-3.7%
N=c1n(CCN2CCCCC2)c2ccccc2n1CC(O)c1ccc(Cl)c(Cl)c1 (centres undefined)	20.6µM*	?	11.2µM*	?	12.6µM*	25.1µM*
O=C(/C=C/c1cccs1)Nc1nc(-c2ccccc2)cs1	14.6µM*	?	?	?	?	-33.2%
Cc1cc(C)c(S(=O)(=O)c2ccccc2)c(Cl)n1	i	i	-1.0%	i	-0.1%	-0.6%
FC(F)(F)c1cnc(-c2cnc(-c3cccnc3)nc2)c(Cl)c1	i	i	22.0%	i	?	24.3%
Cc1ccc(OCc2cc(C(=O)N3CCCCCCC3)no2)cc1C	i	i	5.0%	i	1.1%	17.6%
COc1ccc(-c2nnc(SCC(=O)Nc3ccc(F)cc3)s2)cc1	i	i	·	i	·	3.1%
O=C(NCc1nnc(SCc2ccc(F)cc2)n1-c1ccccc1)C12CC3CC(CC(C3)C1)C2	13µM*	?	-26.2%	?	-19.6%	-29.0%
COc1ccc(OC)c(C(=O)Cn2nnc(-c3ccc(N4CCOCC4)cc3)n2)c1	i	i	1.1%	20.6µM*	7.3%	-7.9%
CCc1cccc(NC(=O)CCc2c(C)nc3c(c2C)c(=O)n(C)c(=O)n3C)c1	i	i	·	i	·	-24.0%
SMILES	KB-V1 cytotox	S2 tox	HT1080NT lethal	KB-3-1 cytotox	HT1080 IDH1KD tx	ATXN2 expr inh
CC[C@]12c3[nH]c4ccc(Cl)cc4c3CCN1C(=O)[C@@H](CC(=O)NC/C=C(\C)CCC=C(C)C)C[C@@H]2C(=O)N1CCN(C(=O)c2ccco2)CC1	i	?	?	i	14.6µM*	?
N#Cc1ccc(Oc2ccc3c(c2)COB3O)cc1	·	·	·	·	·	-23.2%
Cc1ccc2[nH]c(=O)c3cc(C(=O)N(C)c4ccc(Br)cc4)sc3c2c1	i	i	·	i	·	11.4%
COc1ccc2nc(C)cc(NCc3ccc(F)cc3)c2c1	i	i	?	i	16.4µM*	?
CC(=O)c1ccc(OCCCC(=O)Nc2cc(S(=O)(=O)N(C)C)ccc2C)cc1	23.1µM*	i	0.9%	?	-1.1%	6.9%
CN(C)c1ccc(C(=O)Nc2nc3c(s2)CCCC3)cc1	i	?	0.9%	i	-17.5%	?
Cc1ccc([N+](=O)[O-])cc1NC(=O)CCc1ccccc1	i	i	1.7%	i	-1.5%	-15.0%[11.3 µM]
COc1ccc(/C=C/c2c([N+](=O)[O-])c(=O)n(C)c(=O)n2C)c(OC)c1	i	i	4.7%	i	-0.3%	?
Cc1cccc(N2CCN(C(=O)CS(=O)(=O)Cc3nc(-c4ccccc4C)oc3C)CC2C)c1 (centres undefined)	i	i	·	?	·	?
Cc1ccc(NC(=O)c2cc(-c3cccs3)nc3ccccc23)nc1	?	i	?	?	20.6µM*	-30.8%
NC(=O)c1cccc(Nc2nc(C(N)CCc3ccccc3)cs2)n1 (centres undefined)	i	i	?	i	?	-8.5%
CCC(C)NCCCOc1ccc(Cl)cc1C(C)(C)C (centres undefined)	?	i	-7.8%	i	-15.7%	-4.7%
